Test results as given in the supplement of paper PMC13380429.

System: Vero E6 infected with SARS-CoV-2
Test: inhibition of SARS-CoV-2 cytopathic effect; higher = more antiviral protection, active = above 15
Conditions: 48 h

| Structure (SMILES) | inhibition of SARS-CoV-2 cytopathic effect (1 nM) | inhibition of SARS-CoV-2 cytopathic effect (8.33 nM) | inhibition of SARS-CoV-2 cytopathic effect (100 nM) | inhibition of SARS-CoV-2 cytopathic effect (833.33 nM) | inhibition of SARS-CoV-2 cytopathic effect (10000 nM) |
| --- | --- | --- | --- | --- | --- |
| Cc1cnc(-c2cc(N3CCN(C(=O)CCS(C)(=O)=O)CC3)ncc2Cl)c(C)c1 | -1.36% (inactive) | -0.24% (inactive) | 0.43% (inactive) | -2.37% (inactive) | -0.86% (inactive) |
| C[C@@H](N)Cc1c[nH]c2ccc(O)cc12 [alpha-methylserotonin] | -0.1% (inactive) | -1.31% (inactive) | -1.23% (inactive) | -0.05% (inactive) | -3.72% (inactive) |
| COc1ccc([C@@H]2CC(=O)c3c(O)cc(O[C@@H]4O[C@H](CO[C@@H]5O[C@@H](C)[C@H](O)[C@@H](O)[C@H]5O)[C@@H](O)[C@H](O)[C@H]4O)cc3O2)cc1O [hesperidin] | 1.23% (inactive) | 2.76% (inactive) | 0.86% (inactive) | 0.15% (inactive) | 1.25% (inactive) |
| CCCCCCN(CCCCCC)C(=O)Cc1c(-c2ccc(Cl)cc2)[nH]c2ccc(Cl)cc12 | 1.54% (inactive) | 2.57% (inactive) | -1.81% (inactive) | -0.56% (inactive) | -0.57% (inactive) |
| c1ccc2c(c1)CCC[C@H]2Nc1nc2ccccc2[nH]1 | 2.74% (inactive) | 2.66% (inactive) | 1.8% (inactive) | -1.92% (inactive) | -0.48% (inactive) |
| O=C(C1CCCCC1)N1CC(=O)N2CCc3ccccc3C2C1 (stereo not given) [praziquantel] | -1.8% (inactive) | 0.08% (inactive) | 1.39% (inactive) | 2.67% (inactive) | 0.6% (inactive) |
| CC1(COc2ccc(CC3SC(=O)NC3=O)cc2)CCCCC1 (stereo not given) [ciglitazone] | -1.15% (inactive) | -3.35% (inactive) | -1.82% (inactive) | 3.16% (inactive) | 4.02% (inactive) |
| O=C(Nc1cc(Oc2cc(F)c(NC(=O)C3(C(=O)Nc4ccc(F)cc4)CC3)cc2F)ccn1)C1CC1 [altiratinib] | -1% (inactive) | 2.23% (inactive) | 3.44% (inactive) | -1.62% (inactive) | 1.09% (inactive) |
| OCCCNc1ccccc1 [3-anilinopropan-1-ol] | -0.17% (inactive) | 2.09% (inactive) | -0.59% (inactive) | -0.07% (inactive) | 1.39% (inactive) |
| Cn1ncnc1[C@H]1c2n[nH]c(=O)c3cc(F)cc(c23)N[C@@H]1c1ccc(F)cc1 [talazoparib] | 0.71% (inactive) | 2.94% (inactive) | 2.17% (inactive) | -0.1% (inactive) | -3.8% (inactive) |
| CS(=O)(=O)c1ccc(Cn2c3c(c4cc(F)cc(F)c42)CCCC3CC(=O)O)cc1 (stereo not given) | 0.13% (inactive) | -0.29% (inactive) | -0.12% (inactive) | 1.36% (inactive) | -1.55% (inactive) |
| CN[C@@H]1[C@@H](O[C@H]2O[C@H](CO)[C@@H](N)[C@H](O)[C@H]2O)O[C@H]2C[C@@H](N)[C@@H](O[C@H]3[C@H](O)[C@@H](O)[C@H](N)C[C@@H]3N)O[C@@H]2[C@@H]1O [apramycin] | -4.27% (inactive) | -2.53% (inactive) | -2.38% (inactive) | 0.37% (inactive) | 0.71% (inactive) |
| N#CC(c1ccnc(OCc2ccc(CN3CCOCC3)cc2)n1)c1nc2ccccc2s1 (stereo not given) | -1.68% (inactive) | 0.15% (inactive) | 1.92% (inactive) | 2.82% (inactive) | 6.87% (inactive) |
| Cc1cc(CC(C)CC(C)(C)C)n(O)c(=O)c1 (stereo not given) [piroctone-olamine] | -1.12% (inactive) | 3.7% (inactive) | 3.23% (inactive) | 1.26% (inactive) | -1.5% (inactive) |
| COc1cc(/C=C/C(=O)CC(=O)/C=C/c2ccc(O)c(OC)c2)ccc1O [curcumin] | -1.79% (inactive) | -0.65% (inactive) | 1.73% (inactive) | 4.68% (inactive) | 23.4% (active) |
| Nc1nc2cc(-c3ccc4ncc(C(=O)N5CCOCC5)n4c3)ccc2o1 | 0.78% (inactive) | 5.87% (inactive) | 4.68% (inactive) | 3.05% (inactive) | -2.33% (inactive) |
| CCn1cnc(C(=O)NC)c1C(=O)NC [ethimizol] | -1.81% (inactive) | 0.39% (inactive) | -1.18% (inactive) | 1.42% (inactive) | 1.32% (inactive) |
| COc1ccc2c(c1OC)C(=O)O[C@@H]2[C@H]1c2c(cc3c(c2OC)OCO3)CCN1C [noscapine] | -3% (inactive) | 0.3% (inactive) | -0.27% (inactive) | -0.71% (inactive) | -2.79% (inactive) |
